This note sets out measurements from PubChem BioAssay.

Molecules are shown by their SMILES. “And” between values parts separate entries of the source, which are not always exact repeats. Equal entries are not always repeated. The source made the active and inactive calls.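 Rule for the calls, unless noted: active = compounds whose cell count with miR-34 switched on is under 0.7 times the count with it off; inactive = the rest.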 Where a SMILES comes first, the peptide text is derived from it. [ ]: non-standard residue; d: D form.

Assay [1] concerns Aerobactin synthetase IucA (Klebsiella pneumoniae). Description: IucA aerobactin synthetase inhibitors, biochemical, Tocris library, absorbance (AID 1345561; call rule not given here;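 note: 100% = enzyme without compound and 0% = no enzyme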). The conditions noted are these: purified IucA enzyme assay, absorbance (OD) read-out; stronger effect = lower value;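 tested at 8 µM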.
The nature of assay [2]: sensitizers of A549 cells to miR-34 induction, primary screen, imaging, A549 dox-inducible miR-34, nuclei and caspase counts (AID 1347080). The conditions noted are these: A549 miR-34 inducible, Hoechst nuclei count, 48 h.
Assay [3] can be described thus: viability rescue of complex I mutant cybrids, primary screen, cell-based, galactose medium, ATP luminescence (AID 1645843;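 active = z-score of at least 1.8 in each of two replicates, scored against plate mean and spread of sample wells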;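 note: positive z means more ATP and so rescue of galactose-driven cybrid death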). The conditions noted are these: complex I mutant cybrid cells, 72 h, stronger effect = higher value.
[4] abbreviates: stronger effect = lower value, cell number ratio, induced over uninduced.
Setting [5] is: measured here: relative caspase fold change +Dox/-Dox.
[6] abbreviates: measured here: total cells with miR-34 induction, stronger effect = lower value.
[7] abbreviates: measured here: total cells without miR-34 induction.

Consider `O=[N+]([O-])c1ccccc1S(=O)(=O)NCC1CCC(CNCC2CCc3ccccc3C2)CC1` (configuration not stated), for which, in assay [1], the remaining activity (as a rule, the signal under treatment as a percentage of the control signal) was 97.1% (inactive). In addition, the fold change is 0.747 (inactive) in assay [2] (setting [4]) and 1.77 in assay [2] (setting [5]). Moreover, the cell count worked out at 2050 in assay [2] (setting [6]) and 2740 in assay [2] (setting [7]). In addition, the z-score in assay [3] was -0.675 (inactive).
Take `CC[C@H](CO)Nc1nc(Nc2cccc(-c3ccccn3)c2)c2ncn(C(C)C)c2n1`: in assay [1], the remaining activity is 119% (inactive). For the same molecule, the fold change is 1.12 (inactive) in assay [2] (setting [4]) and 1.35 in assay [2] (setting [5]). The cell count in assay [2] (setting [6]) turned out to be 1500; in assay [2] (setting [7]) it was 1340. Also, in assay [3], the z-score is -0.95 (inactive).
As for `CN(C)C(=O)C(=O)c1cn(C)c2cc(Cl)c(C(=O)N3CCC(Cc4ccc(F)cc4)CC3)cc12`, the remaining activity in assay [1] is 118% (inactive). Further, the values for the fold change in assay [2] (setting [4]) and in assay [2] (setting [5]) were 1.09 (inactive) and 0.88, respectively. Moreover, the figures for the cell count in assay [2] (setting [6]) and in assay [2] (setting [7]) were 4920 and 4530, respectively. For the same molecule, in assay [3], the z-score was -0.96 (inactive).
Consider `COc1ccc([C@H]2CNC(=O)C2)cc1OC1CCCC1`, for which the remaining activity in assay [1] is 113% (inactive). For the same molecule, the results for the fold change in assay [2] (setting [4]) and in assay [2] (setting [5]) were 0.966 (inactive) and 0.702, respectively. Also, the cell count in assay [2] (setting [6]) amounted to 9600; in assay [2] (setting [7]), 9950. In addition, the z-score in assay [3] is -0.255 (inactive).
`O=C(c1ccc(F)cc1)C1CCN(CCCCc2ccccc2)CC1`: the remaining activity in assay [1] is 113% (inactive). The fold change in assay [2] (setting [4]) is 0.877 (inactive); in assay [2] (setting [5]), 1.29. Moreover, the cell count in assay [2] (setting [6]) is 8620; in assay [2] (setting [7]), 9830. Moreover, in assay [3], the z-score is -0.88 (inactive).
`O=[N+]([O-])c1cc(Cl)ccc1S(=O)(=O)N1CCN(Cc2ccccc2)CC1`: the remaining activity in assay [1] was 110% (inactive). Besides, the fold change was 0.93 (inactive) in assay [2] (setting [4]) and 1.18 in assay [2] (setting [5]). In addition, the cell count in assay [2] (setting [6]) is 8490; in assay [2] (setting [7]) it was 9130. Moreover, in assay [3], the z-score is -0.68 (inactive).
For `N[C@@H](Cc1cc(CP(=O)(O)O)cc(-c2ccccc2Cl)c1)C(=O)O`, the remaining activity in assay [1] was 118% (inactive). For the same molecule, the fold change in assay [2] (setting [4]) is 0.967 (inactive); in assay [2] (setting [5]), 1.52. The cell count in assay [2] (setting [6]) stood at 9360; in assay [2] (setting [7]), 9670. Moreover, the z-score in assay [3] was 0.225 (inactive).
`CCCn1c(=O)c2[nH]c(-c3ccccc3)nc2n(CCC)c1=O`: the remaining activity in assay [1] was 113% (inactive). Further, the fold change in assay [2] (setting [4]) is 1.13 (inactive); in assay [2] (setting [5]) it was 0.687. Besides, the cell count in assay [2] (setting [6]) is 4790; in assay [2] (setting [7]) it was 4230. For the same molecule, the z-score in assay [3] was -0.115 (inactive).
On to `CN(Cc1ccccc1)C(=O)[C@H](Cc1ccc2ccccc2c1)NC(=O)[C@@H]1C[C@@H](O)CN1C(=O)c1cn(C)c2ccccc12`, for which the remaining activity in assay [1] is 102% (inactive). The fold change in assay [2] (setting [4]) is 0.957 (inactive); in assay [2] (setting [5]), 1.21. Also, the cell count in assay [2] (setting [6]) was found to be 6080; in assay [2] (setting [7]), 6350. The z-score in assay [3] is 3.41 (active).
As to `c1ncc(CC2CCNCC2)[nH]1`, the remaining activity in assay [1] was 101% (inactive). The fold change in assay [2] (setting [4]) was 0.95 (inactive); in assay [2] (setting [5]), 0.717. The cell count was determined as 8900 in assay [2] (setting [6]) and 9370 in assay [2] (setting [7]). Further, the z-score in assay [3] was 0.095 (inactive).
In the case of `COc1cc2c(cc1OC)C(c1ccc(N)cc1)=NNC(=O)C2`, in assay [1], the remaining activity was 103% (inactive). Moreover, the fold change was 1.07 (inactive) in assay [2] (setting [4]) and 0.53 in assay [2] (setting [5]). Moreover, the cell count was determined as 4030 in assay [2] (setting [6]) and 3760 in assay [2] (setting [7]). In addition, the z-score in assay [3] was 0.045 (inactive).
For `O=C(Nc1ccccc1)C12CC1/C(=N\O)c1ccccc1O2` (configuration not stated), the remaining activity in assay [1] was 107% (inactive). The fold change is 0.911 (inactive) in assay [2] (setting [4]) and 0.471 in assay [2] (setting [5]). Besides, the cell count came out at 7010 in assay [2] (setting [6]) and 7700 in assay [2] (setting [7]). Also, in assay [3], the z-score was 0.135 (inactive).
In the case of `O=C(O)c1ccc(-c2ccc3cc(C45CC6CC(CC(C6)C4)C5)c(O)cc3c2)cc1`, in assay [1], the remaining activity was 87.5% (inactive). In addition, the fold change was 1.14 (inactive) in assay [2] (setting [4]) and 1.52 in assay [2] (setting [5]). For the same molecule, the cell count worked out at 1990 in assay [2] (setting [6]) and 1740 in assay [2] (setting [7]). Besides, the z-score in assay [3] is -0.695 (inactive).
With `COc1cc(N)c(Cl)cc1C(=O)OCCCN1CCCCC1`, the remaining activity in assay [1] is 102% (inactive). The figures for the fold change in assay [2] (setting [4]) and in assay [2] (setting [5]) were 0.975 (inactive) and 0.823, respectively. The figures for the cell count in assay [2] (setting [6]) and in assay [2] (setting [7]) were 9460 and 9700, respectively. In assay [3], the z-score was 0.255 (inactive).
Regarding `CSc1cc2c(cc1C(F)(F)F)N(C(=O)Nc1cccnc1)CC2`, the remaining activity in assay [1] was 112% (inactive). Moreover, the values for the fold change in assay [2] (setting [4]) and in assay [2] (setting [5]) were 0.921 (inactive) and 0.728, respectively. The cell count was 9460 in assay [2] (setting [6]) and 10300 in assay [2] (setting [7]). In assay [3], the z-score was 0.05 (inactive).
With `COC(=O)C1=C(C)NC(C)=C(C(=O)OCCCN2CCC(c3ccccc3)(c3ccccc3)CC2)[C@@H]1c1cccc([N+](=O)[O-])c1`, the remaining activity in assay [1] is 109% (inactive). For the same molecule, the fold change in assay [2] (setting [4]) is 1.06 (inactive); in assay [2] (setting [5]), 1.28. Further, the cell count in assay [2] (setting [6]) amounted to 310; in assay [2] (setting [7]), 292. In assay [3], the z-score was -0.83 (inactive).
Consider `CCN(CC)c1ccc(/C=N/NC(=O)c2ccc(O)cc2)cc1`, for which, in assay [1], the remaining activity was 100% (inactive). Moreover, the fold change is 0.945 (inactive) in assay [2] (setting [4]) and 1.02 in assay [2] (setting [5]). Further, the cell count in assay [2] (setting [6]) amounted to 5490; in assay [2] (setting [7]), 5810. The z-score in assay [3] is 0.055 (inactive).
On to `COc1ccc(C2CC(c3c(O)cc(C)oc3=O)=NCCS2)c(OC)c1` (configuration not stated), for which the remaining activity in assay [1] is 98.6% (inactive). For the same molecule, the fold change in assay [2] (setting [4]) is 1.45 (inactive); in assay [2] (setting [5]) it was 2.3. Further, the results for the cell count in assay [2] (setting [6]) and in assay [2] (setting [7]) were 1350 and 929, respectively. Also, the z-score in assay [3] is -0.235 (inactive).
`N#Cc1ccccc1OCC(O)CNCCNC(=O)Nc1ccccc1` (configuration not stated): in assay [1], the remaining activity was 118% (inactive). Moreover, the figures for the fold change in assay [2] (setting [4]) and in assay [2] (setting [5]) were 0.847 (inactive) and 1.36, respectively. The cell count stood at 8970 in assay [2] (setting [6]) and 10600 in assay [2] (setting [7]). The z-score in assay [3] was -0.64 (inactive).
For `CC(=O)N(OCc1ccccc1)[C@@H]1c2cc(C#N)ccc2OC(C)(C)[C@H]1O`, in assay [1], the remaining activity was 105% (inactive). In addition, the fold change in assay [2] (setting [4]) was 0.887 (inactive); in assay [2] (setting [5]), 0.973. Moreover, the cell count in assay [2] (setting [6]) was found to be 8320; in assay [2] (setting [7]) it was 9380. For the same molecule, the z-score in assay [3] is 0.705 (inactive).
For `CC(C)c1ccc2c(c1)CC[C@H]1[C@](C)(CN)CCC[C@]21C`, the remaining activity in assay [1] is 101% (inactive). Besides, the fold change in assay [2] (setting [4]) was 0.931 (inactive) and 0.9 (inactive); in assay [2] (setting [5]), 0.286 and 1.62. The cell count in assay [2] (setting [6]) was 5370 and 346; in assay [2] (setting [7]), 5760 and 384. Moreover, the z-score in assay [3] is -0.56 (inactive).
Consider `CC(=O)NCC(=O)N[C@H](CCC(=O)O)C(=O)O` (Ac-Gly-[dE]-OH), for which, in assay [1], the remaining activity is 103% (inactive). For the same molecule, the results for the fold change in assay [2] (setting [4]) and in assay [2] (setting [5]) were 0.899 (inactive) and 0.513, respectively. In addition, the figures for the cell count in assay [2] (setting [6]) and in assay [2] (setting [7]) were 9020 and 10000, respectively. The z-score in assay [3] is -0.245 (inactive).
